Hits are enriched below; roughly 5.3% of the tested compounds scored in any of these assays.
SUMO Mot1 rescue = yeast Mot1-301 growth rescue at high temperature, primary screen, SUMOylation pathway inhibitor project, S. cerevisiae, ATP luminescence, 38.5C; S. cerevisiae Mot1-301 growth rescue; percent above DMSO median, 100 means doubled; growth rescue, % at 18.8 µM; 1% of 320,000 active;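 active = every valid replicate shows activation above 250% relative to neutral control wells; inactive = the rest, any valid replicate at or below 250%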
HIF activator = HIF pathway transcriptional activators, primary screen, cell-based, U2OS HRE-luciferase, luminescence; activation, % at 7.5 µM (by protocol); 0.32% of 300,000 active; U2OS HRE-luciferase reporter; normalized: DMSO 0%, desferrioxamine 100%;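 active = mean activation of at least 10% of the iron chelator positive control signal, with at least half of replicates also reaching 10%; inconclusive = mean and replicate majority disagree about reaching 10%; inactive = mean and most replicates under 10%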
ALR inh = inhibitors of human ALR sulfhydryl oxidase, primary screen, biochemical, H2O2 detection, HRP-luminol luminescence, single point; FAD-linked sulfhydryl oxidase ALR (Homo sapiens), P55789; purified ALR, DTT oxidation; inhibition, % (no concentration beside the values); 3.8% of 290,000 active;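 active = mean replicate inhibition above about 79%, with every replicate also reaching it, limit read from the data; inconclusive = only one of the two criteria met; inactive = mean below limit and not every replicate reaching it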
Target sequence (P55789 whole entry, looked up): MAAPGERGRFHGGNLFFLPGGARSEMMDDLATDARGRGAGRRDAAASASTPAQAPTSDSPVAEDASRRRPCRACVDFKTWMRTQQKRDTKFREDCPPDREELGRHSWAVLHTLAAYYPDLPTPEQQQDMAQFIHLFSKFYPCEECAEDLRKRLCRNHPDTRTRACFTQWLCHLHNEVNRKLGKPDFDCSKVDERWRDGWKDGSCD
M18AAP inhibitor = PfM18AAP inhibitors, malaria aminopeptidase, primary screen, biochemical, QFRET, recombinant enzyme; M18 aspartyl aminopeptidase (Plasmodium falciparum 3D7); AID 1822, 2009; inhibition, % at 7.35 µM; H-Glu-NHMec fluorogenic cleavage; 1.2% of 290,000 active;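 active = inhibition above the campaign mean inhibition over all tested compounds plus 3 SD, cut at about 28% in these data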
Large screens that a line does not name were inactive.

CN(C)c1ccc(CNC(=O)CN(C)S(=O)(=O)c2cccc3cccnc23)cc1	none (no result: HIF activator)
COc1ccc(-n2c(Cc3cccn3C)nnc2SCC(=O)Nc2cccc(C)c2C)cc1	ALR inh 89
Cc1cc(OC(=O)c2ccccc2Br)c([N+](=O)[O-])c(=O)[nH]1	none
CCOC(=O)CC(NC(C)=O)c1ccc([N+](=O)[O-])cc1 (configuration not stated)	none (no result: ALR inh)
CCOC(=O)C(NC(C)=O)(N1CCOCC1)C(F)(F)F (configuration not stated)	HIF activator 49 (no result: ALR inh)
CC(=O)Nc1ccc(S(=O)(=O)N[C@@H](C)C(=O)N2CCN(c3ccccn3)CC2)cc1	ALR inh 99 (no result: M18AAP inhibitor)
CCOc1ccccc1N1CN(CC)CNC1=S	SUMO Mot1 rescue 355
CCn1nc(CC(C)C)cc1C(=O)N1CCCC(Nc2ccc(OC)cc2)C1 (configuration not stated)	ALR inh 98
Nc1ccc2oc3ccc(N)cc3c(=O)c2c1	ALR inh 99.2
COCCCn1c(=O)c2ccccc2n(Cc2ccc(C)cc2)c1=O	none
CN(C)c1ccc(/C=N/NC(=O)c2ccc3c(c2)OCCO3)cc1	ALR inh 98
CN(C)c1ccc(C2CC(c3cccc(NS(C)(=O)=O)c3)=NN2C(=O)c2ccccc2)cc1 (configuration not stated)	none
Cc1cc(N2CCOCC2)nc(-c2ccc([N+](=O)[O-])cc2)n1	ALR inh 100
COc1ccccc1NC(=O)C(C)OC(=O)CCSc1ccc(F)cc1 (configuration not stated)	none (no result: M18AAP inhibitor)
COC(=O)c1sccc1NC(=O)c1cc(C)on1	ALR inh 96
COc1ccc(NC(=S)NCCc2ccccc2)c(C)c1	none
O=C(NC1CCCC1)c1cc2nc(-c3ccco3)cc(C(F)(F)F)n2n1	ALR inh 88
COc1ccc(C(C)=O)cc1CSCCC#N	none
O=C(COc1ccccc1)NCCSCc1ccco1	ALR inh 82
O=C(Nc1ccc(Cc2ccc(NC(=O)C3CC3)c(O)c2)cc1O)C1CC1	none
COc1cc(/C=C2\SC(=S)N(NC(=O)c3ccc(O)cc3)C2=O)ccc1O	ALR inh 99
COC(=O)CSc1nc(N)c2c3c(sc2n1)CCCC3	M18AAP inhibitor 28
Cc1nn(-c2ccccc2)c(C)c1C(=O)OCC(=O)Nc1ccccc1F	none (no result: HIF activator, M18AAP inhibitor)
COc1cc(N)c(Cc2nccc3cc(OC)c(OC)cc23)cc1OC	ALR inh 88.4
CCOC(=O)c1c(N)sc2c1CCN(CCc1ccccc1)C2	M18AAP inhibitor 29
O=C(NNc1c2ccccc2nc2ccccc12)C(O)c1ccccc1 (configuration not stated)	ALR inh 99.3
Clc1ccc(C[n+]2csc3ccccc32)cc1	M18AAP inhibitor 37.6 (no result: HIF activator)
CCOc1ccc(NC(=O)CSc2nc(=O)n(CCN3CCOCC3)c3c2CCCC3)cc1	none (no result: M18AAP inhibitor)
O=C(O)CCC(=O)N1CCN(c2ncccc2C(F)(F)F)CC1	none
Nc1c(O)ccc2c1C(=O)c1ccccc1C2=O	ALR inh 99
CCOC(=O)Cc1cc(=O)c2c(=O)n(-c3ccccc3)[nH]c2[nH]1	ALR inh 78
CCc1ccc(CNCc2cccs2)cc1	none
CC(=O)c1ccc(OCC(=O)N2CCCC(Nc3ccc(C)c(C)c3)C2)cc1 (configuration not stated)	ALR inh 85
Fc1ccccc1NC(=S)Nc1ccc(Br)cc1	HIF activator 80
O=C(Nc1c(Cl)cc(Cl)cc1C(=O)NCCN1CCOCC1)c1cccc([N+](=O)[O-])c1	ALR inh 99.4
CC(C)(C)c1ccc(C(=O)CC(Sc2ccc(Cl)cc2)C(=O)O)cc1 (configuration not stated)	SUMO Mot1 rescue 533, ALR inh 98
COc1cc(NC(=O)CSc2nc(=O)n(CCCN3CCOCC3)c3c2CCC3)cc(OC)c1	ALR inh 99 (no result: M18AAP inhibitor)
O=C(NNc1c2ccccc2nc2ccccc12)C12CC3CC(CC(C3)C1)C2	none (no result: ALR inh)
Cc1ccc(O)c(-c2cc(-c3cccc(Br)c3)n[nH]2)c1	SUMO Mot1 rescue 280
Fc1cccc(Cl)c1CNc1ccc(N2CCCC2)cc1	ALR inh 99
COCCn1c(C)cc(C(=O)COC(=O)c2ccc3c(c2)NC(=O)CS3)c1C	ALR inh 98
CCc1cc(C(=O)c2ccc(OC)cc2)c(NC(=O)CC(C)(C)CC(=O)O)s1	ALR inh 80.8
COc1ccc(NC(=O)CNC(=O)Cc2cccc3ccccc23)c(OC)c1	HIF activator 93 (no result: M18AAP inhibitor)
Cc1oc(/N=C/c2ccccc2)c(C#N)c1C	none
Fc1ccc2c(c1)C1OCCCC1C(c1ccccc1)N2 (configuration not stated)	ALR inh 88
Cc1cc(C)c(S(=O)(=O)c2cccc(C(F)(F)F)c2)c(=O)[nH]1	none
Cc1ccc(-c2nnn(CC(=O)N(CC(=O)NC3CCCC3)c3cccc(F)c3)n2)o1	none
CCc1cc(C(=O)c2ccc(OC)cc2)c(N)s1	ALR inh 98.9
COc1ccccc1NC(=O)c1ccc2c(c1)N(CC(=O)NC(C)C)C(=O)C(C)(C)O2	none (no result: ALR inh)
CCn1c(SCC(=O)Nc2nccs2)nnc1-c1ccc(S(=O)(=O)N2CCCCC2)cc1	none (no result: ALR inh)
Cc1cc(OC(C)C(=O)NCCCn2ccnc2)c2c(C)c(C)c(=O)oc2c1 (configuration not stated)	none
C=CCn1c(-c2cc(-c3ccccc3)sc2N)n[nH]c1=S	ALR inh 93, M18AAP inhibitor 28
O=C(O)C1=CC(=C(c2ccc(O)c(C(=O)O)c2)c2ccc(O)c(C(=O)O)c2)C=CC1=O	ALR inh 97 (no result: HIF activator, M18AAP inhibitor)
O=c1c2ccccc2oc2ccc(Oc3ccccc3)cc12	none
O=C(O)c1ccc(CSc2nc3ccccc3o2)cc1	ALR inh 97.0
CCOC(=O)CCNC(=O)N1CCCC(CCC(=O)N(C)CCc2ccccn2)C1 (configuration not stated)	none (no result: ALR inh)
COc1ccc2nccc(C(N)=O)c2c1	none
O=C(Nc1nc(-c2cc3ccccc3oc2=O)cs1)c1ccco1	none
COc1ccccc1C(=O)NS(=O)(=O)c1ccc(C)cc1	none (no result: HIF activator, ALR inh, M18AAP inhibitor)
O=C(CCCN1CCN(c2ccccn2)CC1)c1ccc(F)cc1	SUMO Mot1 rescue 351.4 (no result: HIF activator, M18AAP inhibitor)
CC(=O)/C=C/c1ccc2ccccc2n1	ALR inh 98
COC(=O)c1sc(-c2ccc(Cl)cc2)cc1NC(=O)COCC(=O)O	none
O=C1CC(=O)Nc2cc(S(=O)(=O)Nc3ccc(F)cc3Cl)ccc2N1	none
O=C(N/N=C/c1cccc(Oc2ccccc2)c1)c1ccncc1	none
O=C(c1ccccc1)C(CCC(CN1CCOCC1)C(=O)c1ccccc1)CN1CCOCC1 (configuration not stated)	ALR inh 97.9
Cc1ccnc(NC(=O)CS(=O)(=O)c2ccccc2)c1	none
CCOC(=O)C1CCN(S(=O)(=O)c2ccc(NC(=O)OC)cc2)CC1	none
Cc1nc2sc(C(c3ccccc3)N3CCN(c4ccccc4F)CC3)c(O)n2n1 (configuration not stated)	none
CC(C)Sc1nc(N)c2c3c(sc2n1)CN(C)CC3	HIF activator 13 (no result: ALR inh)
O=C(NNC1=C(C(=O)C(F)(F)F)CCC1)c1ccccc1O	ALR inh 87
COc1cc(/C=N/n2cnnc2)ccc1OC(=O)c1ccncc1	ALR inh 98.2
C[C@@H]1COC(=O)[C@@H](Cc2ccc(F)cc2)CC/C=C\C[C@@H](CC(=O)NCCO)C(=O)N1	none (no result: HIF activator, M18AAP inhibitor)
Cc1ccc(S(=O)(=O)n2cnc(C)c2)cc1	none
